Reference: PubChem BioAssay (NCATS)
Records with an inconclusive call do not appear. Calls of active or inactive are those of the source. Unless noted, calls come from the whole dose curve; as a rule, active = well fitted curve in the direction sought with a large enough effect; inconclusive = small, poorly fitted or top-dose-only effect, or another doubt; inactive = no such curve, though single readings can be large; an effect the other way counts as inactive or inconclusive.

How the values were obtained:
[1] = target: Lysosomal acid glucosylceramidase (Homo sapiens) (UniProt P04062); experiment: Glucocerebrosidase-p2 (AID 348; in the data active = potency below about 10 µM; note: potency is the fitted concentration of half-maximal effect); conditions: purified GBA, blue fluorogenic substrate, 40 min
Sequence of Lysosomal acid glucosylceramidase (Homo sapiens) (P04062 whole entry, looked up): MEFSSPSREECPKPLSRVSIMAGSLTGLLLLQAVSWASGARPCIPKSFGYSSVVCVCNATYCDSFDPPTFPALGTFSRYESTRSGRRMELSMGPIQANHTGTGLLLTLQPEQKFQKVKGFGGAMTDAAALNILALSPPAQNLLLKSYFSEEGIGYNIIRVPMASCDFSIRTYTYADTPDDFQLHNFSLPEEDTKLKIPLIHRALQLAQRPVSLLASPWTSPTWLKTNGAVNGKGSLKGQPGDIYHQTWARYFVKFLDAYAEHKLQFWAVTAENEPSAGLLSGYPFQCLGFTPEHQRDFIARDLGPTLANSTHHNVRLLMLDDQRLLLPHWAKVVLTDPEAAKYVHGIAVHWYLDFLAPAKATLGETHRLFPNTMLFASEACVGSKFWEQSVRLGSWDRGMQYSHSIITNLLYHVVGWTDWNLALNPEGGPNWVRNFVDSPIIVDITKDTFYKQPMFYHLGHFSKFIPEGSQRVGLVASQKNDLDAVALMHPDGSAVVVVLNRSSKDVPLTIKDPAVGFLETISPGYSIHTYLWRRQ
In short: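 Compounds titrated from 0.6 nM upwards against 0.2 nM enzyme in pH 5.9 citric acid/KH2PO4, taurocholate, tween-20; blue fluorogenic substrate 80 uM, 40 min room temperature, stopped and read Ex 365/Em 440 for AC50.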

[2] = AP1 Signaling Pathway (AID 357; active = well fitted curve in either direction with a large enough effect, not every such curve was filed as active;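 note: ME-180 reporter cells stimulated with EGF at its EC50 level; % is set by controls: 0 for no effect and ±100 for the full control effect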); conditions: ME-180 AP-1-bla reporter, EGF-induced, beta-lactamase ratio, 5 h; at 7.69 µM (top of the series) unless noted
In short: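 In this screen, ME-180 cells in Opti-MEM with 0.5% dialyzed FBS received EC50 EGF and compound titrations for 5 h. AP-1 reporter beta-lactamase was detected via CCF4 ratio, giving AC50 for positive and negative modulators.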

[3] = target: Cytochrome P450 1A2 (Homo sapiens) (UniProt P05177); experiment: p450-cyp1a2 (AID 410; calls by dose curve; note: potency is the fitted concentration of half-maximal effect;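 for activity change, negative = inhibition: -100% = full effect of reference inhibitor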); conditions: recombinant CYP1A2, luciferin-ME demethylation, luminescence; series mostly up to 57 µM
Sequence of Cytochrome P450 1A2 (Homo sapiens) (P05177 whole entry, looked up): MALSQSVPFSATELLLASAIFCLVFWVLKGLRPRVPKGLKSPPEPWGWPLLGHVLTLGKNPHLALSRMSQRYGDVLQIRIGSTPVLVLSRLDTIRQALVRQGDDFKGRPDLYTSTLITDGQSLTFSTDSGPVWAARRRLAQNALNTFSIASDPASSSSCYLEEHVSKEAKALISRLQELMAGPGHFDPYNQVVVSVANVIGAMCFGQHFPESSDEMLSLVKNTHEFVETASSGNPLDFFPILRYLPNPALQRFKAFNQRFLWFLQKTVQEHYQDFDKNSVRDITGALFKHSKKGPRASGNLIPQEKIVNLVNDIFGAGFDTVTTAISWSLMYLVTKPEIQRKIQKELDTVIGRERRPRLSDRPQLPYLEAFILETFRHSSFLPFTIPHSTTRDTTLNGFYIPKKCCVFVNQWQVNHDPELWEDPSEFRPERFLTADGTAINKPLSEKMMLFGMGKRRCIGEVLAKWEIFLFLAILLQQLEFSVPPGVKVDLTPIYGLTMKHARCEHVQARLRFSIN
In short: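 Human CYP1A2 (20nM) demethylated Luciferin-ME at its Km (100uM) in 100mM KPO4. After 10 min compound preincubation, NADPH regeneration ran the reaction 60 min at room temperature. Luciferin was read by luminescence, normalized to 57 uM furafylline.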

[4] = NFAT Signaling Pathway (AID 444; active = well fitted curve in either direction with a large enough effect, not every such curve was filed as active;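 note: carbachol stimulus at about its EC50 of 1 µM final; % is set by controls: 0 for no effect and ±100 for the full control effect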); conditions: Jurkat NFAT-bla M1, carbachol, beta-lactamase ratio, 5 h; at 7.69 µM (top of the series) unless noted
In short: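 Jurkat cells with NFAT-driven β-lactamase reporter and co-expressed M1 receptor, stimulated with carbachol (final 1 uM, ~EC50), compound titration, 5 h at 37 °C. CCF4 loaded 1 h at RT; 460/530 nm ratio gave %activity and AC50.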

[5] = Stat Signaling Pathway (AID 446; active = well fitted curve in either direction with a large enough effect, not every such curve was filed as active;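 note: ME-180 cervical cancer cells given 40 pM IL-6 alongside compound; SIE-controlled beta-lactamase reporter measured as 460/530 nm FRET emission ratio; % is set by controls: 0 for no effect and ±100 for the full control effect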); conditions: ME-180 SIE beta-lactamase reporter, IL-6 stimulated, 5 h; at 7.69 µM (top of the series) unless noted
In short: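 IL-6/STAT signaling read in ME-180 cells via an SIE beta-lactamase reporter. Stimulus was 40 pM IL-6 (its AC50) for 5 hrs, so both activation and inhibition register.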

[6] = target: Glucocorticoid receptor (Homo sapiens) (UniProt P04150); experiment: GR-GFP Redistribution (AID 450;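 active = compounds whose dose series gives a full or clear partial fitted curve of increased nuclear translocation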; note: potency is the fitted concentration of half-maximal effect); conditions: U2OS GR-GFP nuclear translocation, laser cytometry, 2 h
Sequence of Glucocorticoid receptor (Homo sapiens) (P04150 whole entry, looked up, the tested form may be a part): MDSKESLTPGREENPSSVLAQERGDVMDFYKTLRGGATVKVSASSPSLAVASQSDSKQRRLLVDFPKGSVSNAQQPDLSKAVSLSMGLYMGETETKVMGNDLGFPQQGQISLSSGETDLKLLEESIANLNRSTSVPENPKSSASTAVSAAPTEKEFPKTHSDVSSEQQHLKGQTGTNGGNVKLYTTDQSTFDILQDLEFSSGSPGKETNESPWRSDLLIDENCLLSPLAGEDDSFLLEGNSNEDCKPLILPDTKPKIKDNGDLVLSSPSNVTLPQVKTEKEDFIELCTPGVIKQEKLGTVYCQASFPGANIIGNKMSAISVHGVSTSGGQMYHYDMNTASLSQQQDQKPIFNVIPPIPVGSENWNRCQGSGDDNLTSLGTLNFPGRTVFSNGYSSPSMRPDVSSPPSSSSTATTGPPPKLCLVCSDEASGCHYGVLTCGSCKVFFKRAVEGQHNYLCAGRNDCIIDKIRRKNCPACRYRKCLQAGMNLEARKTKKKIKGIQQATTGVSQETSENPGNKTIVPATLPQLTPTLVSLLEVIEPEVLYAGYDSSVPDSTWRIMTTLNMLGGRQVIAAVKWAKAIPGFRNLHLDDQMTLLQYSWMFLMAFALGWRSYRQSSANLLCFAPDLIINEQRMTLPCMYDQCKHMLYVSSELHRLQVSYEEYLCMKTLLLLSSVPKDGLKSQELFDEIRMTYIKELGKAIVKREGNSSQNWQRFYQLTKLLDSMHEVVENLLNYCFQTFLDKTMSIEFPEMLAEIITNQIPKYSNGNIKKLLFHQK

[7] = target: Glucocorticoid receptor (Homo sapiens) (UniProt P04150); experiment: GR-EFC Redistribution (AID 451; calls by dose curve; note: potency is the fitted concentration of half-maximal effect); conditions: CHO-K1 GR-EFC translocation, beta-gal luminescence, 2 h
In short: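 CHO-K1 cells expressing nuclear EA and GR-ED fragments of b-gal; compounds titrated up to 46 uM final, 2 h at 37 C. GR nuclear translocation read as complemented b-gal luminescence after 1 h RT detection.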

[8] = target: Mitogen-activated protein kinase 10 (Mus musculus) (UniProt Q61831); experiment: JNK3 AlphaScreen Assay (AID 530; active = well fitted curve in either direction with a large enough effect, not every such curve was filed as active;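 note: kinase came from lysate of stimulated human HepG2 cells; signal reports phosphorylation of biotinylated GST-cJun 1-79 at Ser73 with 10 µM ATP; % is set by controls: 0 for no effect and ±100 for the full control effect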); conditions: JNK3 lysate, c-Jun phosphorylation; series mostly up to 57.1 µM
In short: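 qHTS format: compounds tested as titrations against IL-1beta/TNF-alpha-activated HepG2 lysate JNK3 with biotin-GST-cJun substrate and 10 uM ATP at room temperature. Loss of anti-phospho-cJun AlphaScreen signal indicates inhibition.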

[9] = target: 3',5'-cyclic-AMP phosphodiesterase 4B (Homo sapiens) (UniProt Q07343); experiment: qHTS Assay for Inhibitors of PDE-IV (AID 607; active = well fitted activation curve with a large enough effect in the main read-out, with a control signal flat, not every such curve was filed as active; note: % of control where 0% means no effect); conditions: HEK293 ACTOne CNG channel cells, membrane potential fluorescence; series mostly up to 22.9 µM
Sequence of 3',5'-cyclic-AMP phosphodiesterase 4B (Homo sapiens) (Q07343 whole entry, looked up): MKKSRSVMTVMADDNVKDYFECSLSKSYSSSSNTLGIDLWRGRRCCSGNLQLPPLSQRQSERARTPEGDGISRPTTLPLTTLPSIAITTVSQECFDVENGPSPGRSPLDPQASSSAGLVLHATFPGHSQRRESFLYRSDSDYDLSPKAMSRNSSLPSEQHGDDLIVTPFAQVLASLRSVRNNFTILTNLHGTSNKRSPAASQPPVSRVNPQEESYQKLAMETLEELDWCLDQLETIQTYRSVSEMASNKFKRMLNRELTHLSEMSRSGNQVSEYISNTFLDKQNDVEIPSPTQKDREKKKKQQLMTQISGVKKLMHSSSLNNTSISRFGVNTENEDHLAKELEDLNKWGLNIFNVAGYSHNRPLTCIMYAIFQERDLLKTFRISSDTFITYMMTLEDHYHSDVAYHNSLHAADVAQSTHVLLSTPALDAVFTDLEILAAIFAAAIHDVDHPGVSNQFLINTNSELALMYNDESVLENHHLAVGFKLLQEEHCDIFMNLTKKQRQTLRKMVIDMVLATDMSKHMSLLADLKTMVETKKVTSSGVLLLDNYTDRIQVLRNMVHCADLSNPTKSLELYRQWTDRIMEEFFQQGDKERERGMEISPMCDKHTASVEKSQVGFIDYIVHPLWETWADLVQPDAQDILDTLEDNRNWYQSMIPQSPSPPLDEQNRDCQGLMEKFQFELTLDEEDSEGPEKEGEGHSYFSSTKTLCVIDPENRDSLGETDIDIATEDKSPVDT
In short: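 Live HEK293 cells with a modified cyclic nucleotide-gated (CNG) channel report intracellular cAMP via membrane-potential dye fluorescence (ex 535/em 590 nm). Endogenous PDE-IV was targeted. Compounds were tested at up to 22.9 uM final; RO 20-1724 100 uM served as control.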

[10] = Confirmation and Secondary Assay for Modulators of Hemoglobin Beta Chain Splicing at IVS2 654 locus (AID 910); conditions: HeLa EGFP-654 splicing reporter, GFP fluorescence, 48 h; series mostly up to 38.3 µM;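 note: HeLa cells stably carrying EGFP split by mutant beta-globin IVS2-654 intron; % of control where 0% means no effect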
In short: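 HeLa cells stably expressing EGFP interrupted by β-globin IVS2-654 intron, seeded overnight in Opti-MEM/2% FCS, then treated 2 days at 37 °C. Restored splicing read as total peak GFP intensity per well by laser scanning cytometry (488 nm excitation, 500–520 nm emission); 500 nM antisense PNA as control.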

[11] = Confirmation and Secondary Assay for Modulators of Hemoglobin Beta Chain Splicing at IVS2 705 locus (AID 930); conditions: HeLa EGFP-705 splicing reporter, GFP fluorescence, 48 h; series mostly up to 38.3 µM;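 note: HeLa cells stably expressing the EGFP-705 splicing reporter; GFP fluorescence per well restored by corrected splicing of the IVS2-705 intron in EGFP; % of control where 0% means no effect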
In short: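 Per-well GFP, captured at 1 x 8 µm resolution with 488 nm excitation, served as the read-out for HeLa EGFP-705 cells incubated 2 days with test compound versus DMSO.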

[12] = qHTS Assay for Lipid Storage Modulators (AID 1519; calls by dose curve); conditions: Drosophila S3 cells, BODIPY lipid droplet/cell ratio, laser cytometry, cells loaded with oleic acid; for activity change, negative = inhibition: at 57.5 µM (top of the series)
In short: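 Cells seeded at 5,000 per well were treated with compounds over a concentration series and loaded with oleic acid (400 uM, as added). Lipid droplet fluorescence (488 nm excitation, 500-530 nm channel) was read by laser-scanning cytometry and normalized to 20 uM Triacsin C.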

[13] = target: Ubiquitin carboxyl-terminal hydrolase 1 (Homo sapiens) (UniProt O94782); experiment: Inhibitors of USP1/UAF1: Pilot qHTS (AID 504865); conditions: purified USP1/UAF1, Ub-rhodamine cleavage fluorescence; series mostly up to 54.9 µM;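 note: rhodamine fluorescence freed from ubiquitin-rhodamine substrate followed over time; top concentration of the series differs between compounds; % is set by controls: 0 for no effect and ±100 for the full control effect; nearly all actives have a fitted effect of over 35% in size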
Sequence of Ubiquitin carboxyl-terminal hydrolase 1 (Homo sapiens) (O94782 whole entry, looked up): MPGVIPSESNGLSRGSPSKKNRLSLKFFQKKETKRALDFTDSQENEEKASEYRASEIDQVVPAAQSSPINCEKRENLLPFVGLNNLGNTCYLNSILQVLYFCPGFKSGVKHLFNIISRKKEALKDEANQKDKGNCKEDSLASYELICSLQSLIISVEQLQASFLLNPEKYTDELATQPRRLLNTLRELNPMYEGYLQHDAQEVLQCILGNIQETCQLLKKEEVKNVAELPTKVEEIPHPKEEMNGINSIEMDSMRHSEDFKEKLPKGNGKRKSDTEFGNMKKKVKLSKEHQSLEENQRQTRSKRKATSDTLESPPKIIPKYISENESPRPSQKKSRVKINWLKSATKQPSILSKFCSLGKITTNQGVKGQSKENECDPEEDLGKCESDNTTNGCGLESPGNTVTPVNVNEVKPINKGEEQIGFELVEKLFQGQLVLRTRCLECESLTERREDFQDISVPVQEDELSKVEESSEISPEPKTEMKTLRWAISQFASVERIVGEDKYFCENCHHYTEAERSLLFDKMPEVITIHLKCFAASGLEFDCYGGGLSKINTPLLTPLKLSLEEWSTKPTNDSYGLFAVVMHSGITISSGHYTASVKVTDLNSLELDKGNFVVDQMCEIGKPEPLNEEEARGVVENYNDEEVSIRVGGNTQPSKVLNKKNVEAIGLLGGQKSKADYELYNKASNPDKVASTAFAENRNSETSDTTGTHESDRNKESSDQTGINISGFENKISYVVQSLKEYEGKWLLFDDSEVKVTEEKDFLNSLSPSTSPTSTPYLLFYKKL
In short: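 Enzyme-free wells gave the negative control, while test wells held 1nM USP1/UAF1 preincubated with compound for 15 min at room temperature. Ub-Rho at 150nM final started the reaction, and fluorescence at 480/540 nm was recorded kinetically.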

[14] = Primary qHTS for small molecule stabilizers of the endoplasmic reticulum resident proteome: Secreted ER Calcium Modulated Protein (SERCaMP) assay (AID 1508630); conditions: SH-SY5Y GLuc-SERCaMP (Gaussia luciferase released on ER calcium loss) secretion, thapsigargin, luminescence; series mostly up to 38.4 µM; note: % is set by controls: 0 for no effect and ±100 for the full control effect
In short: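 GLuc-SERCaMP-expressing SH-SY5Y cells, pretreated 16 h with compound, are challenged with thapsigargin to empty ER calcium stores; after 4 h, coelenterazine is added directly to the medium and luminescence is imaged.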

[15] = target: Cytochrome P450 3A4 (Homo sapiens) (UniProt P08684); experiment: qHTS Assay for Inhibitors and Substrates of Cytochrome P450 3A4 (AID 884); conditions: recombinant CYP3A4, Luciferin-PPXE luminescence; series mostly up to 57.1 µM; note: nearly all actives have a fitted effect of over 50% in size; note: potency is the fitted concentration of half-maximal effect
Sequence of Cytochrome P450 3A4 (Homo sapiens) (P08684 whole entry, looked up): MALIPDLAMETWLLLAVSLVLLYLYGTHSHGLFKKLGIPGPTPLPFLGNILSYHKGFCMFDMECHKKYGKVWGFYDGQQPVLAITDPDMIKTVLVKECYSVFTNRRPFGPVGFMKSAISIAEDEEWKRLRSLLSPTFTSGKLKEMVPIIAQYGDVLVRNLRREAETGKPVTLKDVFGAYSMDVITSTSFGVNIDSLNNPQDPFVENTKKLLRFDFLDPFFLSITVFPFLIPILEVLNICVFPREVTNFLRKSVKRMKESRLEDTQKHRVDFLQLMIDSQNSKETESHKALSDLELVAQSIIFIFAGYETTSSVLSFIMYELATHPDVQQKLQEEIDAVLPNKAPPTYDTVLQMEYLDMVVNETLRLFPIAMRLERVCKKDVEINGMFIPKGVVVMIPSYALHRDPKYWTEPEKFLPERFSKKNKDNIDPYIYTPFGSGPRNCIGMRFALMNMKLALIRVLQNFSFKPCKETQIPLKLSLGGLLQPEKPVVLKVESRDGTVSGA
In short: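 20 nM human CYP3A4 with 25 uM Luciferin-PPXE (at KM) in 200 mM KPO4, preincubated 10 min with compound; NADPH regeneration started a 60 min RT reaction. Luciferin detected by luminescence, normalized to 57 uM ketoconazole as full inhibition.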

[16] = target: Cytochrome P450 3A4 (Homo sapiens) (UniProt P08684); experiment: qHTS Assay for Activators of Cytochrome P450 3A4 (AID 885); conditions: recombinant CYP3A4, Luciferin-PPXE luminescence, 60 min; series mostly up to 57.1 µM; note: nearly all actives have a fitted effect of over 65% in size
In short: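 Quantitative HTS format: compounds preincubated with 20nM human CYP3A4 and Luciferin-PPXE substrate at KM, reaction started by NADPH regeneration, stopped after 60 min, luciferase luminescence read 20 min later.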

[17] = qHTS Assay for Identification of Small Molecule Agonists for Hypoxia Response Element Signaling Pathway (AID 914; active = well fitted activation curve with a large enough effect in the signal ratio, with a control signal flat, not every such curve was filed as active; the % refers to the signal ratio; note: % of control where 0% means no effect); conditions: ME-180 (cervical carcinoma) HRE-bla reporter, beta-lactamase ratio, CoCl2, 17 h; activation: stronger effect = higher value
In short: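 In Opti-MEM containing 0.5% dialyzed FBS and 10 mM HEPES, ME-180 HRE-bla cells received a compound titration and EC50 CoCl2. They were incubated 17 hours, then CCF4-loaded 2.5 hours at room temperature before ratio reading.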

[18] = target: Cytochrome P450 2C19 (Homo sapiens) (UniProt P33261); experiment: qHTS Assay for Inhibitors and Substrates of Cytochrome P450 2C19 (AID 899); conditions: recombinant CYP2C19, luciferin-H EGE luminescence; series mostly up to 57.1 µM; note: potency is the fitted concentration of half-maximal effect; nearly all actives have a fitted effect of over 60% in size
Sequence of Cytochrome P450 2C19 (Homo sapiens) (P33261 whole entry, looked up): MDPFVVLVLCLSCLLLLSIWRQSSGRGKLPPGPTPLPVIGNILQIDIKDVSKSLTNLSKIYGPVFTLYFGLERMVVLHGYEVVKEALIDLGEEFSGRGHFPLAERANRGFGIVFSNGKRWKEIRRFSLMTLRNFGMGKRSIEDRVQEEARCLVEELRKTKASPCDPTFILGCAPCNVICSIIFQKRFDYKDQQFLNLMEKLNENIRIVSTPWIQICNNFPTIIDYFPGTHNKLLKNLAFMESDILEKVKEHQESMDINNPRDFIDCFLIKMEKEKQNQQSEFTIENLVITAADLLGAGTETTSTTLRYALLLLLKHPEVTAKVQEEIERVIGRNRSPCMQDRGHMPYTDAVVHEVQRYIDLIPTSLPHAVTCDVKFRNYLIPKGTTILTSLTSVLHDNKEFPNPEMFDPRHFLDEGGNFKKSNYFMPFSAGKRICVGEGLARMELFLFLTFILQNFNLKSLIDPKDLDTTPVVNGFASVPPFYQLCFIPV
In short: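 Luminescent read-out of luciferin formed from Luciferin-H EGE (10uM, equal to KM). Enzyme 5nM in 50mM KPO4; compound added, 10 min at 37C, then NADPH regenerating system for 60 min at 37C. Full inhibition defined by 57uM ketoconazole.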

[19] = measured here: cell count channel max response
[20] = measured here: lipid channel max response

Structure (SMILES)	Potency [1]	activity change, negative = inhibition [2]	Potency [3]	activity change, negative = inhibition [4]	activity, negative = inhibition [5]	Potency [6]	Potency [7]	outcome [8]	Potency [9]	outcome [10]	outcome [11]	activity change, negative = inhibition [12]	max response [12, 19] [%]	max response [12, 20] [%]	Potency [13]	Potency [14]	Potency [15]	Potency [16]	activation [17]	Potency [18]
FC(F)(F)c1ccccc1-c1cc(N2CCNCC2)ncn1	> 11.4 µM (inactive)	10.3% (inactive)	5.01 µM (active)	5.38% (inactive)	3.09% (inactive)	> 46 µM (inactive)	> 46 µM (inactive)	inactive	inactive	inactive	inactive	9.89% (inactive)	13.9	24.8	inactive	inactive				
COc1cccc(-c2cc(NCc3cccs3)ncn2)c1	> 11.4 µM (inactive)	3.15% (inactive)	1.26 µM (active)	17% (inactive)	-4.26% (inactive)	> 46 µM (inactive)	> 46 µM (inactive)	inactive		inactive	inactive	9.36% (inactive)	10.6	25	inactive	inactive	7.94 µM (active)	inactive	-6.23% (inactive)	
COc1ccc(-n2c(=O)c(C)nc3cnc(Oc4ccccc4)nc32)cc1	> 11.4 µM (inactive)	-0.42% (inactive)	7.94 µM (active)	4.01% (inactive)	-17.4% (inactive)	> 9.22 µM (inactive)	> 46 µM (inactive)	inactive	inactive			1.98% (inactive)	16.7	20.5		inactive		inactive		
CN(C)c1ccc(-c2cc(-n3ccnc3)ncn2)cc1	> 11.4 µM (inactive)	2.17% (inactive)	0.158 µM (active)	9.75% (inactive)	15.9% (inactive)	> 46 µM (inactive)	> 46 µM (inactive)	inactive	inactive	inactive	inactive	9.39% (inactive)	11.3	23		inactive	0.0631 µM (active)	inactive		7.94 µM (active)
O=C(O)C1CCN(c2ncnc3ccc(-c4ccccc4C(F)(F)F)cc23)CC1	> 11.4 µM (inactive)	-20.1% (inactive)	inactive	6.97% (inactive)	-9.2% (inactive)	> 46 µM (inactive)	> 46 µM (inactive)	inactive		inactive	inactive	4.82% (inactive)	14.4	20.7	inactive	inactive		inactive		
Cn1c(=O)c(-c2cc(F)cc(F)c2)nc2cnc(Oc3ccccc3)nc21	> 11.4 µM (inactive)	-7.91% (inactive)	2 µM (active)	3.31% (inactive)	0.814% (inactive)	> 9.22 µM (inactive)	> 46 µM (inactive)	inactive	inactive			-4.93% (inactive)	21.4	16.5		inactive	inactive			
